# From the supplement of paper PMC12494721
# Counter-ions that a name gives are not always drawn.
# Experiments:
# Details in all cases: incubation time: 27 h, anaerobic, 37 °C;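 for the amine columns active = adjusted P below 0.05 in both replicates with a change the same way and a mean fold change under 0.8 or over 1.25; inactive = the rest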
# [1] = tested on: Clostridium sporogenes DSM 1664; experiment: growth (OD595) fold change vs plate DMSO controls (fold change (ratio)); higher = more growth
# In short: (§1)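 The 96-well mGAM cultures had been kept anaerobic for 27 h at 37 °C before being shaken and read at 595 nm. Blank subtraction, compound background correction with 20 µM compound solutions in water, and a calibration factor of 5 turned the readings into OD. Growth is given as the fold change versus the median of plate DMSO controls. Fold changes above 1.5 were set to NA, and the values are means of 2 biological replicates.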
# Escherichia coli IAI1 [2] = experiment: as above
# In short: as §1
# [3] = tested on: Klebsiella aerogenes DSM 30053; experiment: as above
# In short: as §1
# [4] = tested on: Ruminococcus gnavus DSM 108212; experiment: as above
# In short: as §1
# [5] = tested on: Klebsiella aerogenes DSM 30053; experiment: fold change of Histamine concentration vs plate DMSO controls (fold change (ratio)); higher = more amine produced, active = hit call of the paper (significant change in both replicates, either direction)
# In short: (§2)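 Each value is the fold change relative to DMSO-only wells on the same plate. Four gut bacterial strains were grown anaerobically in mGAM at 37 °C for 27 h in 80 µL wells, starting at OD 0.1 before a 1:1 dilution, with compounds at 20 µM final (sweeteners 50 µM). Whole cultures were extracted with cold acetonitrile/methanol containing 0.1% formic acid, centrifuged, and amines were quantified by LC–triple-quadrupole MS (dynamic MRM) against external calibration curves with within-batch drift correction. Values are means of 2 biological replicates.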
# [6] = tested on: Clostridium sporogenes DSM 1664; experiment: fold change of Tryptamine concentration vs plate DMSO controls (fold change (ratio)); higher = more amine produced, active = hit call of the paper (significant change in both replicates, either direction)
# In short: as §2
# [7] = tested on: Ruminococcus gnavus DSM 108212; experiment: as above
# In short: as §2
# Escherichia coli IAI1 [8] = experiment: fold change of Putrescine concentration vs plate DMSO controls (fold change (ratio)); higher = more amine produced, active = hit call of the paper (significant change in both replicates, either direction)
# In short: as §2
# [9] = tested on: Klebsiella aerogenes DSM 30053; experiment: as above
# In short: as §2
# Escherichia coli IAI1 [10] = experiment: fold change of Cadaverine concentration vs plate DMSO controls (fold change (ratio)); higher = more amine produced, active = hit call of the paper (significant change in both replicates, either direction)
# In short: as §2
# [11] = tested on: Klebsiella aerogenes DSM 30053; experiment: as above
# In short: as §2
# [12] = tested on: Ruminococcus gnavus DSM 108212; experiment: fold change of 2-Phenylethylamine concentration vs plate DMSO controls (fold change (ratio)); higher = more amine produced, active = hit call of the paper (significant change in both replicates, either direction)
# In short: as §2
Compound,growth [1],growth (Escherichia coli IAI1 [2]),growth [3],growth [4],fold change of Histamine concentration [5],fold change of Tryptamine concentration [6],fold change of Tryptamine concentration [7],fold change of Putrescine concentration (Escherichia coli IAI1 [8]),fold change of Putrescine concentration [9],fold change of Cadaverine concentration (Escherichia coli IAI1 [10]),fold change of Cadaverine concentration [11],fold change of 2-Phenylethylamine concentration [12]
CCn1cc(C(=O)O)c(=O)c2cc(F)c(N3CCNC(C)C3)c(F)c21 (stereo not given) [Lomefloxacin hydrochloride] (20 µM),0.0338,0.0575,0.252,1.01,0.0674 (active),0.0603 (active),1.03 (inactive),0.781 (active),0.627 (active),0.166 (active),0.981 (inactive),1.03 (inactive)
NC(=O)c1cn(Cc2c(F)cccc2F)nn1 [Rufinamide] (20 µM),0.904,0.974,1.01,0.922,0.998 (inactive),0.969 (inactive),1.02 (inactive),0.999 (inactive),0.995 (inactive),0.98 (inactive),0.985 (inactive),1.02 (inactive)
COc1ccccc1OCCNCC(O)COc1cccc2[nH]c3ccccc3c12 (stereo not given) [Carvedilol] (20 µM),0.934,0.974,0.98,1.01,0.972 (inactive),1.03 (inactive),0.977 (inactive),0.987 (inactive),0.98 (inactive),1.02 (inactive),0.989 (inactive),0.998 (inactive)
CC(=O)OCC(=O)[C@@]1(O)CC[C@H]2[C@@H]3CCC4=CC(=O)C=C[C@]4(C)[C@@]3(Cl)[C@@H](Cl)C[C@@]21C [Dichlorisone acetate] (20 µM),1.03,1.01,1,0.886,0.984 (inactive),1.01 (inactive),1.01 (inactive),1.05 (inactive),1.01 (inactive),1.04 (inactive),1 (inactive),0.997 (inactive)
CC(C)C(=O)c1c(C(C)C)nn2ccccc12 [Ibudilast] (20 µM),0.946,0.973,1.02,0.991,1.02 (inactive),0.996 (inactive),1.08 (inactive),1.26 (inactive),0.984 (inactive),0.987 (inactive),0.997 (inactive),1.09 (inactive)
CCn1cc(C(=O)O)c(=O)c2cnc(N3CCCC3)nc21 [Piromidic acid] (20 µM),1.09,1.01,1,0.973,0.944 (inactive),1.02 (inactive),1.06 (inactive),0.913 (inactive),1.02 (inactive),1.06 (inactive),0.999 (inactive),1.09 (inactive)
Clc1ccc(Cn2c(CN3CCCC3)nc3ccccc32)cc1 [Clemizole hydrochloride] (20 µM),1.15,1.01,1.05,0.643,0.939 (inactive),1.11 (inactive),0.858 (inactive),0.882 (inactive),0.958 (inactive),1.41 (active),1.01 (inactive),0.968 (inactive)
C=CCOC(Cn1ccnc1)c1ccc(Cl)cc1Cl (stereo not given) [Enilconazole] (20 µM),1.05,0.989,0.991,0.919,0.966 (inactive),1.19 (inactive),1.15 (inactive),0.862 (inactive),1.01 (inactive),0.939 (inactive),1.13 (inactive),1.56 (active)
C[C@H]1[C@@H](O)O[C@@H]2O[C@@]3(C)CC[C@H]4[C@H](C)CC[C@@H]1[C@@]24OO3 [Artenimol] (20 µM),1.03,1.03,0.982,1.04,1.01 (inactive),0.991 (inactive),1.01 (inactive),1.02 (inactive),1.01 (inactive),1.02 (inactive),1.01 (inactive),0.965 (inactive)
Cc1cccc(Nc2ccncc2S(=O)(=O)NC(=O)NC(C)C)c1 [Torsemide] (20 µM),1.09,1.07,1,1.03,1.03 (inactive),1.05 (inactive),1.12 (inactive),1.06 (inactive),0.998 (inactive),0.976 (inactive),0.986 (inactive),1.24 (inactive)
CC(C(O)c1ccc(O)cc1)N1CCC(Cc2ccccc2)CC1 (stereo not given) [Ifenprodil tartrate] (20 µM),1.02,1.12,1.03,0.985,0.977 (inactive),1.02 (inactive),1.03 (inactive),1.08 (inactive),0.973 (inactive),0.947 (inactive),1 (inactive),0.992 (inactive)
CC1(C)O[C@@H]2[C@@H](CO[C@@]3(COS(N)(=O)=O)OC(C)(C)O[C@@H]23)O1 [Topiramate] (20 µM),0.915,0.972,0.997,1.06,1 (inactive),0.998 (inactive),0.947 (inactive),1.01 (inactive),0.98 (inactive),1.01 (inactive),0.989 (inactive),0.951 (inactive)
CNc1ncnc2c1ncn2[C@@H]1O[C@H](CO)[C@@H](O)[C@H]1O [N6-methyladenosine] (20 µM),1.05,0.994,1.02,0.955,1.03 (inactive),1.03 (inactive),1.04 (inactive),1 (inactive),0.992 (inactive),0.987 (inactive),1 (inactive),1.01 (inactive)
COCC(=O)Nc1c(I)c(C(=O)NCC(O)CO)c(I)c(C(=O)N(C)CC(O)CO)c1I (stereo not given) [Iopromide] (20 µM),1.27,1.02,1.06,1.02,1.01 (inactive),1.01 (inactive),1.11 (inactive),1.09 (inactive),0.975 (inactive),0.989 (inactive),1.02 (inactive),1.15 (inactive)
CC(C)CN(C[C@@H](O)[C@H](Cc1ccccc1)NC(=O)O[C@H]1CO[C@H]2OCC[C@H]21)S(=O)(=O)c1ccc(N)cc1 [Darunavir] (20 µM),1.14,1,1,0.966,1.05 (inactive),1.01 (inactive),0.863 (inactive),1.04 (inactive),0.998 (inactive),1.05 (inactive),0.996 (inactive),0.837 (inactive)
CCOc1ccccc1C(N)=O [Ethenzamide] (20 µM),1.07,1,1.01,0.956,1.02 (inactive),1.1 (inactive),1.01 (inactive),0.983 (inactive),0.985 (inactive),0.986 (inactive),0.978 (inactive),1.03 (inactive)
"CCc1cc(Cl)c(OC)c(C(=O)NC[C@@H]2CCCN2CC)c1O [(S,-) Eticlopride hydrochloride] (20 µM)",0.973,0.985,1.02,0.979,1.04 (inactive),0.99 (inactive),0.88 (inactive),0.975 (inactive),1.02 (inactive),1.01 (inactive),0.985 (inactive),0.939 (inactive)
S=C([S-])NCCNC(=S)[S-].S=C([S-])NCCNC(=S)[S-].[Mn+2].[Zn+2] (20 µM),0.889,0.959,0.994,1.01,0.985 (inactive),1.14 (inactive),1.12 (inactive),1.02 (inactive),0.852 (inactive),0.85 (inactive),1.07 (inactive),1.21 (inactive)
CC1Cc2ccccc2N1NC(=O)c1ccc(Cl)c(S(N)(=O)=O)c1 (stereo not given) [Indapamide] (20 µM),1.04,1.02,0.929,0.659,1 (inactive),1.01 (inactive),1.01 (inactive),1 (inactive),1 (inactive),0.977 (inactive),1 (inactive),1.03 (inactive)
O=C1CCc2ccc(OCCCCN3CCN(c4cccc(Cl)c4Cl)CC3)cc2N1 [Aripiprazole] (20 µM),1.06,1.03,0.979,1.07,1.16 (inactive),0.955 (inactive),0.781 (active),1.03 (inactive),1.01 (inactive),1.11 (inactive),0.976 (inactive),0.811 (inactive)
COc1ccc(C(=O)c2ccc(C)cc2)c(O)c1 [Mexenone] (20 µM),0.644,0.407,0.378,0,1.02 (inactive),1.01 (inactive),1.03 (inactive),1.06 (inactive),1.01 (inactive),1.02 (inactive),0.998 (inactive),1.04 (inactive)
COc1ccc(CN2CCN(C(c3ccc(F)cc3)c3ccc(F)cc3)CC2)c(OC)c1OC [Lomerizine dihydrochloride] (20 µM),1.02,1.08,1.04,0.769,0.983 (inactive),1.08 (inactive),0.781 (inactive),1.09 (inactive),1.01 (inactive),0.984 (inactive),1.01 (inactive),0.87 (inactive)
C[C@@]12CC[C@@H]3[C@@](CC[C@H]4[C@@]3(C)CCC[C@@]4(C)C(=O)O)(CC1=O)C2 [Iso-Steviol] (50 µM),1.08,0.954,1.03,1.09,1.02 (inactive),0.905 (inactive),1 (inactive),0.992 (inactive),1.02 (inactive),0.963 (inactive),1.02 (inactive),0.996 (inactive)
CC1(C)S[C@@H]2[C@H](NC(=O)[C@H](N)c3ccccc3)C(=O)N2[C@H]1C(=O)O [Ampicillin sodium salt] (20 µM),0.00123,0.943,0.726,0.0281,1.2 (inactive),0.0126 (active),0.0802 (active),0.981 (inactive),1.02 (inactive),1.23 (inactive),1.18 (inactive),0.0719 (active)
CC(=O)O[C@H]1C(=O)[C@@]2(C)[C@H]([C@H](OC(=O)c3ccccc3)[C@]3(O)C[C@H](OC(=O)[C@H](O)[C@@H](NC(=O)c4ccccc4)c4ccccc4)C(C)=C1C3(C)C)[C@]1(OC(C)=O)CO[C@@H]1C[C@@H]2O [Paclitaxel] (20 µM),1.04,1.03,1.05,0.944,0.885 (inactive),0.975 (inactive),1.08 (inactive),1.04 (inactive),0.969 (inactive),1.03 (inactive),1.03 (inactive),1.07 (inactive)
